Several values for one entry are separate records, joined by “and”; a condition that tells them apart may be missing. Equal values may be shown once. About 79,000 compounds went through this panel and 15% of them were active in at least one assay; those are over-represented in the sample as a whole. Unmarked numbers belong to inactive results. Activity calls are given as the source filed them. Cut-off read from the data, not from the text of the source: active = growth inhibition above about 70%; inactive = the rest.
Experiments:
[1] = NCI Yeast Anticancer Drug Screen. Data for the sgs1 mgt1 strain (AID 161);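 note: 0% = growth of cultures given vehicle only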; details: S. cerevisiae sgs1 mgt1 strain, stronger effect = higher value
Procedure, shortened: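 Yeast cells carrying a defined DNA-repair defect were exposed to test compounds. Growth inhibition was measured relative to vehicle-treated controls.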

[2] = NCI Yeast Anticancer Drug Screen. Data for the cln2 rad14 strain (AID 165);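 note: 0% = growth equal to vehicle treated cultures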; details: S. cerevisiae cln2 rad14 strain, stronger effect = higher value
Procedure, shortened: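 Yeast carrying cln2 and rad14 alterations (cell cycle control and DNA damage repair) were exposed to compounds. Growth inhibition was measured against vehicle-treated controls.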

[3] = NCI Yeast Anticancer Drug Screen. Data for the bub3 strain (AID 167); details: S. cerevisiae bub3 mutant strain, stronger effect = higher value
Procedure, shortened: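 Growth of a checkpoint-deficient yeast mutant is measured after compound exposure. Values represent inhibition relative to vehicle.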

[4] = NCI Yeast Anticancer Drug Screen. Data for the mlh1 strain (AID 171);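 note: 0% = growth of vehicle-treated control cultures of the same strain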; details: S. cerevisiae mlh1 strain growth inhibition, stronger effect = higher value
Procedure, shortened: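 Yeast carrying a defined genetic alteration in DNA damage repair or cell cycle control were exposed to test compounds. Growth inhibition was measured relative to vehicle-treated controls.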

[5] = NCI Yeast Anticancer Drug Screen. Data for the sgs1 strain (AID 173);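 note: 0% = growth of vehicle-only control cultures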; details: S. cerevisiae sgs1 mutant, stronger effect = higher value
Procedure, shortened: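 Yeast mutant strains carrying defined defects in DNA damage repair or cell cycle control were exposed to test compounds. Growth inhibition was scored against vehicle-treated controls.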

[6] = NCI Yeast Anticancer Drug Screen. Data for the mlh1 rad18 strain (AID 175); details: S. cerevisiae mlh1 rad18 strain growth inhibition, stronger effect = higher value
Procedure, shortened: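 Growth inhibition of the yeast strain was measured after compound exposure and expressed relative to vehicle-treated controls. The strain carries defined defects in DNA damage repair.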

[7] = NCI Yeast Anticancer Drug Screen. Data for the rad18 strain (AID 177); details: S. cerevisiae rad18 mutant growth inhibition, stronger effect = higher value
Procedure, shortened: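 Yeast carrying a defined DNA damage repair alteration were exposed to compounds. Growth inhibition was expressed relative to vehicle-treated controls.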

[8] = NCI Yeast Anticancer Drug Screen. Data for the rad52 strain (AID 147);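 note: 0% = growth of vehicle-treated control cultures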; details: S. cerevisiae rad52 mutant growth inhibition, stronger effect = higher value
Procedure, shortened: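 Yeast strain carrying a DNA damage repair alteration was exposed to test compounds. Growth inhibition was measured relative to vehicle-treated controls.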

[9] = NCI Yeast Anticancer Drug Screen. Data for the wt1 strain (AID 149);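 note: 0% = growth of vehicle-treated wt1 cultures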; details: S. cerevisiae wt1 strain (SPY 50644) growth inhibition, stronger effect = higher value
Procedure, shortened: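 Readout: yeast growth inhibition, normalised to vehicle controls, in the wt1 strain exposed to test compounds.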

[10] = NCI Yeast Anticancer Drug Screen. Data for the rad50 strain (AID 155);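 note: 0% = growth of vehicle-only cultures of the same strain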; details: S. cerevisiae rad50 strain growth inhibition, stronger effect = higher value
Procedure, shortened: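 Compounds were tested on a yeast strain with an engineered DNA damage repair alteration; the reported value is growth inhibition normalised to vehicle treatment.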

[11] = NCI Yeast Anticancer Drug Screen. Data for the mec2-1 strain (AID 157); details: S. cerevisiae mec2-1 strain, stronger effect = higher value
Procedure, shortened: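 mec2-1 yeast strain, carrying an alteration in DNA damage repair or cell cycle control, was exposed to compounds; growth inhibition was measured relative to vehicle-treated controls.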

[12] = NCI Yeast Anticancer Drug Screen. Data for the rad14 strain (AID 159);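 note: 0% = growth of vehicle-treated control cultures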; details: S. cerevisiae rad14 strain growth inhibition, stronger effect = higher value
Procedure, shortened: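 Compound-treated yeast with a defined DNA-repair lesion; growth inhibition normalised to vehicle-treated cultures.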

[13] = NCI Yeast Anticancer Drug Screen. Data for the CLN2oe strain (AID 163);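 note: 0% = growth of vehicle-only control cultures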; details: S. cerevisiae CLN2oe strain, stronger effect = higher value
Procedure, shortened: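 Yeast cells carrying a defined cell-cycle control alteration were exposed to test compounds. Growth inhibition was scored against vehicle-treated control cultures.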

[14] = NCI Yeast Anticancer Drug Screen. Data for the wt2 strain (AID 169);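 note: 0% = growth of vehicle-treated yeast cultures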; details: S. cerevisiae wt2 strain growth inhibition, stronger effect = higher value
Procedure, shortened: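 Yeast cells were exposed to test compounds, and growth inhibition was measured relative to vehicle-treated controls.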

[15] = at 5.0 µM (retest, dose inferred, filed as 0.5)
[16] = at 50.0 µM (retest, dose inferred, filed as 5.0)

With `CC(=O)C1=C(O)C2(C)c3c(O)c(C)c(O)c(C(C)=O)c3OC2(Sc2ccccc2)CC1=O` (stereo not drawn) the growth inhibition ([1]; at 50.0 µM) was 48.1% and 0.4%, the growth inhibition [2, 15] was 50% and the growth inhibition [2, 16] was 94% (active). The growth inhibition ([2]; at 50.0 µM) was 68.8% and 4.6%, the growth inhibition ([3]; at 1.2 µM) was 12% and the growth inhibition ([3]; at 3.7 µM) was 40%. The growth inhibition [3, 15] was 36%, the growth inhibition ([3]; at 11.0 µM) was 42% and the growth inhibition ([3]; at 33.0 µM) was 51%. The growth inhibition [3, 16] was 91% (active), the growth inhibition ([3]; at 50.0 µM) was 59.5% and -0.65% and the growth inhibition ([3]; at 100.0 µM) was 86% (active). For the same molecule, the growth inhibition ([4]; at 1.2 µM) was 3%, the growth inhibition ([4]; at 3.7 µM) was 23% and the growth inhibition ([4]; at 11.0 µM) was 25%. The growth inhibition ([4]; at 33.0 µM) was 38%, the growth inhibition ([4]; at 100.0 µM) was 83% (active) and the growth inhibition ([5]; at 1.2 µM) was 20%. The growth inhibition ([5]; at 3.7 µM) was 35%, the growth inhibition ([5]; at 11.0 µM) was 48% and the growth inhibition ([5]; at 33.0 µM) was 55%. The growth inhibition ([5]; at 100.0 µM) was 85% (active), the growth inhibition [6, 15] was 14% and the growth inhibition [6, 16] was 89% (active). For the same molecule, the growth inhibition ([6]; at 50.0 µM) was 61.6% and 6.3%, the growth inhibition ([7]; at 1.2 µM) was 18% and the growth inhibition ([7]; at 3.7 µM) was 39%. For the same molecule, the growth inhibition ([7]; at 11.0 µM) was 31%, the growth inhibition ([7]; at 33.0 µM) was 47% and the growth inhibition ([7]; at 100.0 µM) was 82% (active).
In the case of `O=C(Nc1cccc(C(F)(F)F)c1)Oc1ccc(Cl)cc1C(=O)c1ccccc1`, the growth inhibition ([8]; at 1.2 µM) is reported as 15%, the growth inhibition ([8]; at 3.7 µM) is reported as 17% and the growth inhibition ([8]; at 11.0 µM) is reported as 80% (active). The growth inhibition ([8]; at 33.0 µM) was 69%, the growth inhibition ([8]; at 100.0 µM) was 98% (active) and the growth inhibition ([9]; at 1.2 µM) was 18%. For the same molecule, the growth inhibition ([9]; at 3.7 µM) was 13%, the growth inhibition ([9]; at 11.0 µM) was 76% (active) and the growth inhibition ([9]; at 33.0 µM) was 80% (active). The growth inhibition ([9]; at 100.0 µM) was 97% (active), the growth inhibition ([10]; at 1.2 µM) was 22% and the growth inhibition ([10]; at 3.7 µM) was 17%. For the same molecule, the growth inhibition [10, 15] was 99% (active), the growth inhibition ([10]; at 11.0 µM) was 90% (active) and the growth inhibition ([10]; at 33.0 µM) was 82% (active). The growth inhibition [10, 16] was 97% (active), the growth inhibition ([10]; at 50.0 µM) was 90.4% (active) and the growth inhibition ([10]; at 100.0 µM) was 98% (active). For the same molecule, the growth inhibition ([11]; at 1.2 µM) was 19%, the growth inhibition ([11]; at 3.7 µM) was 42% and the growth inhibition [11, 15] was 100% (active). The growth inhibition ([11]; at 11.0 µM) was 88% (active), the growth inhibition ([11]; at 33.0 µM) was 97% (active) and the growth inhibition [11, 16] was 89% (active). The growth inhibition ([11]; at 50.0 µM) was 92.9% (active), the growth inhibition ([11]; at 100.0 µM) was 97% (active) and the growth inhibition ([12]; at 1.2 µM) was -3%. It also gave a growth inhibition ([12]; at 3.7 µM) of -2%, a growth inhibition ([12]; at 11.0 µM) of 51% and a growth inhibition ([12]; at 33.0 µM) of 64%. The growth inhibition ([12]; at 100.0 µM) was 97% (active), the growth inhibition [1, 15] was -34% and the growth inhibition [1, 16] was 98% (active). For the same molecule, the growth inhibition ([1]; at 50.0 µM) was 92.9% (active), the growth inhibition ([13]; at 1.2 µM) was 24% and the growth inhibition ([13]; at 3.7 µM) was 15%. For the same molecule, the growth inhibition ([13]; at 11.0 µM) was 74% (active), the growth inhibition ([13]; at 33.0 µM) was 85% (active) and the growth inhibition ([13]; at 100.0 µM) was 97% (active). For the same molecule, the growth inhibition [2, 15] was 31%, the growth inhibition [2, 16] was 98% (active) and the growth inhibition ([2]; at 50.0 µM) was 93% (active). It also gave a growth inhibition ([3]; at 1.2 µM) of 10%, a growth inhibition ([3]; at 3.7 µM) of 24% and a growth inhibition [3, 15] of 15%. The growth inhibition ([3]; at 11.0 µM) was 83% (active), the growth inhibition ([3]; at 33.0 µM) was 91% (active) and the growth inhibition [3, 16] was 96% (active). The growth inhibition ([3]; at 50.0 µM) was 91% (active), the growth inhibition ([3]; at 100.0 µM) was 97% (active) and the growth inhibition ([14]; at 1.2 µM) was 15%. The growth inhibition ([14]; at 3.7 µM) was 6%, the growth inhibition ([14]; at 11.0 µM) was 91% (active) and the growth inhibition ([14]; at 33.0 µM) was 77% (active). For the same molecule, the growth inhibition ([14]; at 100.0 µM) was 98% (active), the growth inhibition ([4]; at 1.2 µM) was 9% and the growth inhibition ([4]; at 3.7 µM) was 8%. The growth inhibition ([4]; at 11.0 µM) was 88% (active), the growth inhibition ([4]; at 33.0 µM) was 70% (active) and the growth inhibition ([4]; at 100.0 µM) was 97% (active). The growth inhibition ([5]; at 1.2 µM) was 24%, the growth inhibition ([5]; at 3.7 µM) was 30% and the growth inhibition ([5]; at 11.0 µM) was 82% (active). The growth inhibition ([5]; at 33.0 µM) was 91% (active), the growth inhibition ([5]; at 100.0 µM) was 97% (active) and the growth inhibition [6, 15] was 100% (active). The growth inhibition [6, 16] was 93% (active), the growth inhibition ([6]; at 50.0 µM) was 91.2% (active) and the growth inhibition ([7]; at 1.2 µM) was 6%. The growth inhibition ([7]; at 3.7 µM) was 21%, the growth inhibition ([7]; at 11.0 µM) was 91% (active) and the growth inhibition ([7]; at 33.0 µM) was 86% (active). For the same molecule, the growth inhibition ([7]; at 100.0 µM) was 98% (active).

Source: PubChem BioAssay (NCI)
